# Data published in PubChem BioAssay (EPA / NIEHS).
# Results filed as inconclusive are left out. Active and inactive are the calls of the source. How the source made its calls, unless noted: active means hit-call score of the fitted dose curve at least 0.9, where 1 is the maximum; inactive means score below 0.9.
# Key:
# [1] = CCTE_Deisenroth_AIME_384WELL_CTox_Active: Cytotoxicity Assessment (CTOX) in CCTE's 384-well Estrogen Receptor Transactivation Assay with AIME metabolic competence (metabolism positive), Deisenroth Lab (AID 2284037; active means hit-call score of the fitted dose curve at least 0.9, where 1 is the maximum;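 further: chemicals first conditioned 2 h by alginate-bound induced rat liver S9 before cells; activity means signal loss indicating cell death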)
# Procedure, shortened: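 Cytotoxicity in VM7Luc4E2 breast cells, 24 hour, measured as protease-substrate fluorescence loss, after 2-hour metabolic conditioning with induced rat hepatic S9 in alginate microspheres. Concentrations 0.002 - 200 uM, 10 points, bidirectional fitting.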
# [2] = CCTE_Shafer_MEA_dev_per_burst_spike_percent: CCTE's Neural Network Formation Assay for Percent of Spikes in a Burst, Shafer Lab (AID 2284032);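 on AC50: fitted as a decrease in burst spike percentage below DMSO baseline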
# Procedure, shortened: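 Rat primary cortical neurons on 16-electrode MEA wells, dosed from plating day 0 for 12 days with renewal on DIV 5 and 9; spikes-in-bursts percentage averaged over bursting electrodes, collapsed as AUC across days 5, 7, 9, 12; loss direction versus DMSO.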
# [3] = CCTE_Shafer_MEA_dev_burst_rate: CCTE's Neural Network Formation Assay for Burst Rate, Shafer Lab (AID 2284042);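 on AC50: potency for loss of burst rate below DMSO control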
# Procedure, shortened: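 Developmental network assay measuring how 12-day exposure of rat cortical neuron cultures alters bursting on extracellular MEA recordings. Values are AUC of well-mean burst rate across four recording days, relative to DMSO vehicle.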
# [4] = CCTE_Shafer_MEA_dev_bursting_electrodes_number: CCTE's Neural Network Formation Assay for Number of Bursting Electrodes, Shafer Lab (AID 2284043; active means hit-call score of the fitted dose curve at least 0.9, where 1 is the maximum;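 on AC50: potency is for loss of bursting electrodes relative to DMSO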)
# Procedure, shortened: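 Read-out is the per-well number of electrodes bursting at least once every 2 minutes, recorded on days 5, 7, 9 and 12 and collapsed by trapezoidal area under the curve. Cultures were primary rat cortical neurons on MEA plates, treated continuously from plating.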
# [5] = CCTE_Shafer_MEA_dev_per_burst_interspike_interval: CCTE's Neural Network Formation Assay for Burst Interspike Interval, Shafer Lab (AID 2284044);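 further: mean spike spacing inside bursts as AUC over recordings on days 5 7 9 12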;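 on AC50: potency for a decrease of within-burst interspike interval below DMSO level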
# Procedure, shortened: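 Primary rat cortical neurons on 48-well MEA plates, exposed from day 0 through day 12, treatment renewed at DIV 5 and 9. Within-burst interspike interval recorded days 5, 7, 9, 12, well-averaged, summarised as AUC; negative fit versus DMSO.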
# [6] = CCTE_Shafer_MEA_dev_burst_duration_mean: CCTE's Neural Network Formation Assay for Mean Burst Duration, Shafer Lab (AID 2284045);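 on AC50: curve fitted for loss meaning shorter burst duration than DMSO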
# Procedure, shortened: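 Read-out: average first-to-last-spike interval within single-electrode bursts, averaged over bursting electrodes per well, then summarised as area under the curve across days 5, 7, 9 and 12. Developing rat cortical networks were exposed from day 0.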
# [7] = CCTE_Shafer_MEA_dev_interburst_interval_mean: CCTE's Neural Network Formation Assay for Mean Interburst Interval, Shafer Lab (AID 2284046);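 further: well-mean interburst interval of bursting electrodes as AUC over four recording days; curve fitted for decrease in interburst interval relative to DMSO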
# Procedure, shortened: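 Network formation assay in primary rat cortical cultures, exposed from DIV 0 to 12. Mean interburst interval per well, integrated as AUC over four recordings.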
# [8] = CCTE_Shafer_MEA_dev_network_spike_peak: CCTE's Neural Network Formation Assay for Mean Number of Electrodes in Network Spike, Shafer Lab (AID 2284049);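 on AC50: fitted for loss of signal meaning fewer electrodes in network spikes than DMSO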
# Procedure, shortened: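 Rat cortical primary culture, 1.5 x 10^5 cells/well, 48-well MEA (16 electrodes/well). Dosing day 0 through DIV 12, full media/compound exchange DIV 5, 9. AxIS adaptive spike detection; AUC over days 5/7/9/12; loss-of-signal vs DMSO.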
# [9] = CCTE_Shafer_MEA_dev_spike_duration_mean: CCTE's Neural Network Formation Assay for Mean Spike Duration, Shafer Lab (AID 2284051);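 further: mean network spike duration pooled as area under curve over DIV 5 to 12 recordings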;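 on AC50: potency for a decrease in mean network spike duration versus DMSO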
# Procedure, shortened: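 With DMSO as baseline, loss of mean network spike duration was scored from extracellular recordings of rat cortical neurons on MEA plates. Exposure spanned plating to DIV 12; the four recording days were collapsed into one AUC value.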
# [10] = CCTE_Shafer_MEA_dev_network_spike_duration_std: CCTE's Neural Network Formation Assay for Standard Deviation of Network Spike Duration, Shafer Lab (AID 2284052);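 further: area under curve of spike duration SD across recording days 5 to 12; hits are decreases in network spike duration SD versus DMSO vehicle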
# Procedure, shortened: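 Developing networks of rat cortical neurons were exposed over twelve days in vitro on 48-well MEA plates. Trapezoidal AUC of recordings (DIV 5–12) was analysed for signal loss relative to DMSO vehicle.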
# [11] = CCTE_Shafer_MEA_dev_per_network_spike_spike_percent: CCTE's Neural Network Formation Assay for Percent of Spikes in a Network Spike, Shafer Lab (AID 2284054)
# Procedure, shortened: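 Rat primary cortical cultures, 1.5 x 10^5 cells/well on MEA. Continuous compound exposure d0–12, medium/compound renewed DIV 5, 9. Network-spike spike % (0.05 s peak window), AUC over 4 recordings, DMSO baseline.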
# [12] = CCTE_Shafer_MEA_dev_LDH: CCTE's Lactate Dehydrogenase Assay for Cytotoxicity in the Neural Network Formation Assay, Shafer Lab (AID 2284068; active means hit-call score of the fitted dose curve at least 0.9, where 1 is the maximum;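 further: exposure for twelve days from plating with re-dosing on DIV 5 and 9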)
# Procedure, shortened: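 Developing rat cortical networks on MEA plates are exposed to compound for 12 days from plating. LDH activity is measured spectrophotometrically, with DMSO as baseline.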
# [13] = CCTE_Shafer_MEA_dev_active_electrodes_number: CCTE's Neural Network Formation Assay for Number of Active Electrodes, Shafer Lab (AID 2284040; active means hit-call score of the fitted dose curve at least 0.9, where 1 is the maximum;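 on AC50: potency for loss of active electrodes versus DMSO so lower counts are hits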)
# Procedure, shortened: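 Primary rat cortical neurons on 16-electrode MEA wells, exposed from day 0 through day 12 with compound renewed at DIV 5 and 9 feeds. Active electrodes (mean firing ≥5 spikes/min) counted at DIV 5, 7, 9, 12; trapezoidal AUC across days, loss-of-signal versus DMSO.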
# [14] = UKN5_HCS_SBAD2_cell_viability: Viability Assessment in the University of Konstanz (UKN) Leist Lab Neurite Outgrowth Assay in human iPSC-derived immature Dorsal Root Ganglia Neurons (UKN5) (AID 2284056)
# Procedure, shortened: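 iPSC-derived immature peripheral neurons (SBAD2) seeded on Matrigel with CHIR99021, SU5402 and DAPT, dosed 1 h later for 24 h. Viability from Hoechst H-33342 and calcein-AM live staining, high-content imaging; bidirectional fit versus DMSO.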
compound,measurement,setting,value
COc1ccc(N)cc1,outcome,[1],inactive
C=CC(F)(C(F)(F)F)C(F)(F)C(F)(F)F (stereo unspecified),outcome,[2],inactive
same,outcome,[3],inactive
same,outcome,[4],inactive
same,outcome,[5],inactive
same,outcome,[6],inactive
same,outcome,[7],inactive
same,outcome,[8],inactive
same,outcome,[9],inactive
same,outcome,[10],inactive
same,outcome,[11],inactive
same,outcome,[12],inactive
O=C(CBr)c1ccc(O)cc1,outcome,[1],inactive
Nc1ncn[nH]1,outcome,[1],inactive
CC(F)(F)CC(F)(F)F,outcome,[2],inactive
same,outcome,[3],inactive
same,outcome,[5],inactive
same,outcome,[6],inactive
same,outcome,[7],inactive
same,outcome,[8],inactive
same,outcome,[9],inactive
same,outcome,[10],inactive
same,outcome,[11],inactive
OC(Cc1ccccc1Cl)(Cn1[nH]cnc1=S)C1(Cl)CC1 (stereo unspecified),AC50,[2],50 µM (active)
same,AC50,[13],37.1 µM (active)
same,AC50,[3],29.4 µM (active)
same,AC50,[4],29.9 µM (active)
same,AC50,[5],11.2 µM (active)
same,outcome,[6],inactive
same,AC50,[7],82.5 µM (active)
same,AC50,[8],50 µM (active)
same,AC50,[9],33.6 µM (active)
same,outcome,[10],inactive
same,AC50,[11],82.3 µM (active)
same,AC50,[12],73.5 µM (active)
CC1(C)[C@H](C(=O)O[C@H](C#N)c2cccc(Oc3ccccc3)c2)[C@@H]1/C=C(\Cl)C(F)(F)F,AC50,[2],22.7 µM (active)
same,AC50,[13],12.9 µM (active)
same,outcome,[3],inactive
same,AC50,[4],12.9 µM (active)
same,outcome,[5],inactive
same,outcome,[6],inactive
same,outcome,[7],inactive
same,AC50,[8],8.95 µM (active)
same,AC50,[9],12.9 µM (active)
same,outcome,[10],inactive
same,AC50,[11],3.67 µM (active)
same,AC50,[12],22.7 µM (active)
FC(F)OCC(F)(F)C(F)(F)F,outcome,[2],inactive
same,outcome,[13],inactive
same,outcome,[3],inactive
same,outcome,[4],inactive
same,outcome,[5],inactive
same,outcome,[6],inactive
same,outcome,[7],inactive
same,outcome,[8],inactive
same,outcome,[9],inactive
same,outcome,[10],inactive
same,outcome,[11],inactive
CCOCn1c(-c2ccc(Cl)cc2)c(C#N)c(Br)c1C(F)(F)F,AC50,[2],6.04 µM (active)
same,AC50,[13],4.74 µM (active)
same,AC50,[3],4.86 µM (active)
same,AC50,[4],4.44 µM (active)
same,AC50,[5],1.61 µM (active)
same,AC50,[6],2.71 µM (active)
same,AC50,[7],6.29 µM (active)
same,AC50,[8],8.42 µM (active)
same,AC50,[9],6.23 µM (active)
same,AC50,[10],1.64 µM (active)
same,AC50,[11],10.8 µM (active)
same,AC50,[12],12.1 µM (active)
Cc1ccccc1OP(=O)(Oc1ccccc1C)Oc1ccccc1C,AC50,[2],15 µM (active)
same,AC50,[13],20.2 µM (active)
same,outcome,[3],inactive
same,AC50,[4],15 µM (active)
same,outcome,[5],inactive
same,outcome,[6],inactive
same,AC50,[7],15 µM (active)
same,AC50,[8],18.7 µM (active)
same,AC50,[9],21.4 µM (active)
same,outcome,[10],inactive
same,AC50,[11],19.4 µM (active)
same,AC50,[12],20.2 µM (active)
O=S(=O)(F)C(F)(F)C(F)(F)C(F)(F)C(F)(F)F,outcome,[2],inactive
same,outcome,[13],inactive
same,outcome,[3],inactive
same,outcome,[4],inactive
same,outcome,[5],inactive
same,outcome,[6],inactive
same,outcome,[7],inactive
same,outcome,[8],inactive
same,outcome,[9],inactive
same,outcome,[10],inactive
same,outcome,[11],inactive
CNC(=O)CSP(=O)(OC)OC,outcome,[2],inactive
same,outcome,[13],inactive
same,outcome,[3],inactive
same,outcome,[4],inactive
same,outcome,[5],inactive
same,outcome,[6],inactive
same,outcome,[7],inactive
same,outcome,[8],inactive
same,outcome,[9],inactive
same,outcome,[10],inactive
same,outcome,[11],inactive
same,AC50,[14],20.9 µM (active)
same,outcome,[12],inactive
CC(=O)C(F)(F)C(F)(F)F,outcome,[2],inactive
same,outcome,[3],inactive
same,outcome,[4],inactive
same,outcome,[5],inactive
same,outcome,[6],inactive
same,outcome,[7],inactive
same,outcome,[8],inactive
same,outcome,[9],inactive
same,outcome,[10],inactive
same,outcome,[11],inactive
